Results on 46 compounds are retold here after PubChem BioAssay AID1347416 (National Center for Advancing Translational Sciences (NCATS), 2020).

The campaign covered roughly 4,100 compounds. About 1,600 (39%) were called active. Inconclusive results (about 25%) are left out. Calls follow the shape of the dose curve; as a rule, active = well fitted inhibition curve with a large enough effect; inconclusive = small, poorly fitted or top-dose-only effect; inactive = no such curve, though single readings can be large or run the other way. Some of the results follow.
% is scaled to controls: 0 for no effect and ±100 for the full control effect; potency is read from the fitted curve at half-maximal effect.

This experiment in a line: qHTS Validation assay for Inhibitors of Plasmodium falciparum Dd2 growth in vitro. Also: nearly all actives have a fitted effect of over 70% in size. The following applies: P. falciparum Dd2 in RBCs, SYBR Green growth, 72 h; series mostly up to 28.7 µM; activity change, negative = inhibition: at the top concentration. The method in brief:
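P. falciparum Dd2-infected red blood cells (2.5% hematocrit, 0.3% parasitemia) grown 72 h at 37 °C under 5% O2 with compounds in a titration, 29 uM to 0.5 nM final. Growth read as SYBR Green-1 fluorescence after ~16 h lysis; artesunate 300 nM as positive control.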
On the technique in general: In qHTS, concentration-response curves come from the screen itself.
As for `CCOC(=O)c1c(NC(=O)CSc2cn(CCNC(=O)c3cccc(C(F)(F)F)c3)c3ccccc23)sc2c1CCC2`, the “activity change, negative = inhibition” value was 9.72% (inactive).

Take `CCC(C)NC(=O)N1CC(Oc2ccc(-c3noc(C4CCOCC4)n3)cc2)C1` (stereo unspecified): the “activity change, negative = inhibition” value was -7.58% (inactive).

As for `CCc1noc(-c2cn(C3CCCN(C(=O)c4ccc5c(c4)OCO5)C3)nn2)n1` (stereo unspecified), the “activity change, negative = inhibition” value is -13.6% (inactive).

As to `CN1CCN(c2cc(=O)c3ccnc(-c4cn[nH]c4)c3o2)CC1`, the “activity change, negative = inhibition” value was 14.8% [at 43.1 µM] (inactive).

In the case of `CC(C)(C)CC(C)(C)c1ccc(O)c(CN2CCN(CCC#N)CC2)c1`, the Potency is 0.842 µM (active).

On to `CCc1ccc(CN(Cc2ccco2)C(=O)c2cc(-c3ccc(Cl)cc3)on2)cc1`, for which the “activity change, negative = inhibition” value is 72.8% (inactive).

Regarding `CN(CC1CCOCC1)S(=O)(=O)c1ccc(F)c(Cl)c1`, the “activity change, negative = inhibition” value is 28.6% (inactive).

With `CCCC1=[N+](CC)CCn2c(C)ccc21`, the “activity change, negative = inhibition” value is -15.7% (inactive).

Turning to `COc1ccc(CN2C(=O)C(C)N(C(=O)c3c(F)cccc3F)c3ccccc32)cc1` (stereo unspecified), the Potency was 7.5 µM (active).

As to `O=C(/C(=C/c1ccc(Cl)cc1)c1nc2ccccc2[nH]1)c1cccs1`, the Potency is 2.11 µM (active).

Consider `C=C[C@]1(C)C[C@@H](OC(=O)CSC(C)(C)CNC(=O)[C@H](N)C(C)C)[C@]2(C)[C@H](C)CC[C@]3(CCC(=O)[C@H]32)[C@@H](C)[C@@H]1O`, for which the Potency is 8.41 µM (active).

Turning to `CN1CCN(c2ccc(-c3noc([C@@H]4CCCN4C4CCCCC4)n3)cn2)CC1`, the Potency was 19.3 µM (active).

Turning to `COc1ccc(C(=O)Nc2ccc(-c3nc4ncccc4o3)cc2)cc1`, the “activity change, negative = inhibition” value is -23.5% (inactive).

With `COc1ccc(-c2[nH]nc3ncc(-c4cccnc4)nc23)cc1F`, the Potency was 3.85 µM (active).

In the case of `Cn1cccc1CN1C[C@@H](COc2ccncc2)[C@H](c2ccccn2)C1`, the Potency is 13.3 µM (active).

For the compound `CC(=O)Nc1cccc(-c2cc(C(=O)NCc3c(C)cc(C)[nH]c3=O)c3c(c2)N(C(C)C)CCO3)c1`, the Potency is 9.44 µM (active).

As to `O=C(NCc1ccc2c(c1)OCO2)c1cnc2c(c1)N([S+](=O)([O-])c1cccnc1)CCC2`, the “activity change, negative = inhibition” value was 1.02% (inactive).

For `CCn1ncc(N2CCC(NC(=O)COc3ccc(F)cc3)CC2)cc1=O`, the “activity change, negative = inhibition” value is -8.45% (inactive).

Take `CCCCOc1cccc(C(=O)N(Cc2ccc(Br)o2)C2CCS(=O)(=O)C2)c1` (stereo unspecified): the “activity change, negative = inhibition” value is 0% (inactive).

Regarding `Oc1ccccc1CN1CCCC(N2CCN(c3cccc(C(F)(F)F)c3)CC2)C1` (stereo unspecified), the Potency is 1.33 µM (active).

Take `COC(=O)c1ccccc1NC(=O)Cn1c(=O)n(CCCC(=O)NCc2ccccc2Cl)c(=O)c2ccccc21`: the “activity change, negative = inhibition” value is -14.9% (inactive).

`Cc1ccccc1CNC(=O)CC1C(=O)NCCN1Cc1c(F)cccc1Cl` (stereo unspecified): the “activity change, negative = inhibition” value is 2.91% (inactive).

As for `Cc1ccccc1N(C(=O)c1snc(C(N)=O)c1N)C(C(=O)NCC1CCCO1)c1ccc(N(C)C)cc1` (stereo unspecified), the Potency is 7.5 µM (active).

Regarding `CCCCNc1cc(C)nc(NCc2ccccc2)n1`, the Potency was 9.44 µM (active).

For the compound `Cc1nc(-c2ccccc2)n(CC(=O)Nc2ccc(Cl)cc2)c(=O)c1CCO`, the Potency is 16.8 µM (active).

As to `CCc1ccc(C2=CC(c3cccc(C)c3)n3c(nc4ccccc43)N2)cc1` (stereo unspecified), the Potency was 15 µM (active).

As for `CN(C(=O)CSc1nc2ccc(NC(=O)CCc3ccccc3)cc2s1)c1ccccc1`, the Potency was 13.3 µM (active).

For `O=C(c1cc(-c2ccccc2)n[nH]1)N1CCCC(Cc2noc(-c3cnccn3)n2)C1` (stereo unspecified), the “activity change, negative = inhibition” value is 1.43% (inactive).

For `CCN(CC)S(=O)(=O)c1ccc(NC(=O)CCc2c(C)nc3cc(-c4ccc(Cl)cc4)nn3c2C)cc1`, the Potency was 4.73 µM (active).

In the case of `COC(=O)C1=C(C)NC(C)=C(C(=O)OC(C)(C)CN(C)CCC(c2ccccc2)c2ccccc2)C1c1cccc([N+](=O)[O-])c1` (stereo unspecified), the Potency was 2.99 µM (active).

For the compound `COc1cc(Cl)c(C)cc1NC(C)C(=O)Nc1cc(C(F)(F)F)ccc1N1CCOCC1` (stereo unspecified), the Potency was 0.422 µM (active).

On to `CN(C)c1ccc(CN2CCC3(C2)C(=NC2CCCCC2)NC(=O)N3c2cccnc2)cc1` (stereo unspecified), for which the “activity change, negative = inhibition” value was -28.4% (inactive).

For the compound `COc1cc(C#Cc2c(-c3cncn3C)n(C)c3ccc(-c4ccc(OC)c(OC)c4)cc23)cc(OC)c1`, the Potency is 4.73 µM (active).

Take `CCCCC(=O)NC(c1ccccc1OC)c1ccc2cccnc2c1O` (stereo unspecified): the Potency is 5.31 µM (active).

For `NS(=O)(=O)c1ccc(NC(=O)CN2C(=O)COc3ccc(Cl)cc32)cc1`, the “activity change, negative = inhibition” value is 13.6% (inactive).

`CN1C[C@@H](NC(=O)CC(C)(C)C)C[C@H]1c1nc(-c2ccc(OC(F)(F)F)cc2)no1`: the “activity change, negative = inhibition” value is 0% [at 43.1 µM] (inactive).

Turning to `Nc1nonc1-n1nnc(C(=O)N/N=C/c2ccc(F)cc2)c1-c1ccc2c(c1)OCO2`, the Potency is 0.335 µM (active).

Consider `CC(=O)N1CCc2cc(Br)cc(S(=O)(=O)N3CCCCC3)c21`, for which the Potency is 5.96 µM (active).

As to `CCN1c2cc(C(=O)Nc3cc(C)cc(C)c3)ccc2C(=O)N2CCCC21` (stereo unspecified), the “activity change, negative = inhibition” value was -17.1% (inactive).

As to `Cn1nnnc1SCCCNCc1cccc(OCc2ccccc2)c1`, the Potency is 9.44 µM (active).

Consider `Cc1ccc2nc(C)cc(Nc3ccc([N+](=O)[O-])cc3)c2c1`, for which the Potency is 6.68 µM (active).

Take `COc1ccc(CCNC(=O)CC(c2ccccc2OC)c2c[nH]c3ccccc23)cc1OC` (stereo unspecified): the Potency was 13.3 µM (active).

On to `CCC(=O)N1CCN(c2nc3c(s2)CC(C(=O)NCc2ccc(C)o2)CC3)CC1` (stereo unspecified), for which the “activity change, negative = inhibition” value is -36.4% (inactive).

As for `COc1ccc(-c2cc3c(=O)n(CCNC(=O)c4ccc(OC)c(OC)c4)ccn3n2)cc1`, the “activity change, negative = inhibition” value is -16.9% (inactive).

Turning to `COC(=O)COc1ccc(-c2nccc(-c3ccccn3)n2)cc1`, the “activity change, negative = inhibition” value is 40% (inactive).

With `O=C(Cc1cccc(F)c1)N1CCC(Oc2ccccc2-c2nc(C3CC3)no2)C1` (stereo unspecified), the “activity change, negative = inhibition” value was -21.5% (inactive).
